What follows are molecules tested on ERBB4.

Kinases covered, ERBB4:
Cl.O=C(O[C@H]1CN[C@H](C#Cc2cc3ncnc(Nc4ccc5c(cnn5Cc5ccccc5)c4)c3s2)C1)N1CCOCC1 [GSK200398A]
COc1cc2ncnc(Nc3cccc(Cl)c3F)c2cc1O[C@H]1CC[C@H]([C@@H]2NCCNC2=O)CC1 [BI00133844]
Cl.c1ccc(Cc2nc3ccc(Nc4ncnc5ccccc45)cc3[nH]2)cc1 [GR269666A]
COc1cc2ncnc(Nc3ccc4c(cnn4Cc4ccccc4)c3)c2cc1OC.Cl [GW282449A]
CN(C)c1cc2c(Nc3ccc4c(cnn4Cc4ccccc4)c3)ncnc2cn1 [GW282974X]
O=C(Nc1cccc(-c2nn3ncccc3c2-c2ccnc(Nc3cccnc3)n2)c1)c1c(F)cccc1F [GSK312879]

Source: PMC7826789 (International Journal of Molecular Sciences, 2021)
